RORgamma inh: qHTS for inhibitors of ROR gamma transcriptional activity; Potency, µM (highest dose often 53.6 µM), for the others: top-dose activity change, negative = inhibition, actives largely listed as inhibitors; actives 5.4% (n = 310,000); Drosophila S2 Gal4-RORgamma UAS-luciferase reporter, 20 h; Nuclear receptor ROR-gamma (Mus musculus), P51450; further: nearly all actives have a fitted effect of over 60% in size
Target sequence (P51450 whole entry, looked up, the tested form may be a part): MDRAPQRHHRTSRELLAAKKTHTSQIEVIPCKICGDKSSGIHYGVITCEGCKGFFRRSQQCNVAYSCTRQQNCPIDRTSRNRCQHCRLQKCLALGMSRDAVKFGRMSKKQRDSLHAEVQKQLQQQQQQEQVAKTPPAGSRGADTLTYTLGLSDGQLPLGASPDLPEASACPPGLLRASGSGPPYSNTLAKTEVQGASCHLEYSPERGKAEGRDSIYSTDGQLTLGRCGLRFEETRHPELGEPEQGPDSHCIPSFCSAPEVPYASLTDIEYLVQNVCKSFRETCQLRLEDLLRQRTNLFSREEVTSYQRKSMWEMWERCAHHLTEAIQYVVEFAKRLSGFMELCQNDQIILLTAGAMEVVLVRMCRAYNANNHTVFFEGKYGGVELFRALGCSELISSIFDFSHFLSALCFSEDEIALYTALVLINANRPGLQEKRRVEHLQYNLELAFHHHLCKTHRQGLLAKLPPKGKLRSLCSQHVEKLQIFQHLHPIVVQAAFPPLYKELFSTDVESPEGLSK
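Luciferase reporter read in Schneider cells carrying Gal4-RORγ (mouse) and UAS-Photinus luciferase; cells given compound 1 h before 700 uM copper sulfate induction, then incubated 20 h at ambient temperature.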
KinaseGlo FLuc: Counterscreen for Luciferase (Kinase-Glo TM) Inhibition | Kinase-Glo luciferase, ATP luminescence, 8 min | Potency, µM (series often up to 38.3 µM), for the others: at the highest dose activity change, negative = inhibition, hits mostly inhibitors | actives 0.28% (n = 200,000); further: nearly all actives have a fitted effect of over 60% in size
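Kinase-Glo luciferase light output from ATP and luciferin was measured with 10 uM ATP, within the enzyme's linear range. Buffer: 50 mM imidazole pH 7.2, 50 mM KCl, 7 mM MgCl2, 0.01% Tween 20, 0.05% BSA; luminescence read after 8 min at ambient temperature.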
Gal4-VP16 FLuc: VP16 counterscreen qHTS for inhibitors of ROR gamma transcriptional activity | Drosophila S2 Gal4-VP16 UAS-luciferase, luminescence, 20 h | Potency, µM (highest dose often 53.6 µM), for inactives: at the top dose activity, negative = inhibition, actives largely listed as inhibitors | actives 3.5% (n = 310,000);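 further: Gal4-VP16 expression switched on by copper sulfate through the metallothionein promoter; nearly all actives have a fitted effect of over 50% in size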
* hit, by the source's call; u = inconclusive; x = no result given; ! = a repeat was not active; [ ] = remark or other dose. A selection: hits, their analogues and other compounds. The true share with any hit is near 6.2%. The call rests on the fitted dose curve; in most records, active means well fitted curve in the direction sought with a large enough effect; inconclusive means small, poorly fitted or top-dose-only effect, or another doubt; inactive means no such curve, though single readings can be large; an effect the other way counts as inactive or inconclusive. On the % scale 0 is the no-effect control and ±100 the full control effect; potency means the concentration at half of the fitted maximal effect.

SMILES	RORgamma inh	KinaseGlo FLuc	Gal4-VP16 FLuc
O=C(CC12CC3CC(CC(C3)C1)C2)NC(Cc1ccccc1)C(=O)O (configuration not stated)	21%	-2%	2%
Nc1ccc2cc3ccc(N)cc3nc2c1	-41%[10 µM]	x	u
CCC1COC(c2cccn2Cc2ccccc2Cl)=N1 (configuration not stated)	8.9µM*	-1%	4%
O=C(O)CCCCn1cnc2c(=S)nc[nH]c21	x	-8%[7.66 µM]	x
Nc1nc(CN2CCC(Cc3ccccc3)CC2)nc(Nc2ccccc2)n1	10µM*	-2%	-26%
O=C(Oc1cccc2cccnc12)c1ccc(N2C(=O)C3C4CCC(C4)C3C2=O)cc1 (configuration not stated)	2.8µM*	2%	5µM*
NC(=O)c1ccsc1NC(=O)c1coc2ccccc2c1=O	-12%	-12%	1%
CCCCOc1ncnc2c1[nH]c1ccc(OC)cc12	-10%	-4%	6%
CC(C)Cc1nn2c(=O)cc(COc3ccc(NC(=O)c4ccco4)cc3)nc2s1	2%	x	-6%
O=C(Nc1nc(-c2cc(F)ccc2F)cs1)C1=NN(c2ccccc2)C(=O)CC1	3%	-1%	13%
COC(=O)NC(CCc1ccccc1)C(C(C)=O)C(=O)OC (configuration not stated)	29%	-2%	13%
Cc1nn(-c2ccc(F)cc2)c(C)c1CN1CCN(CCc2ccccc2)C(CCO)C1 (configuration not stated)	6%	-2%	22%
COc1ccc(OC)c2c(C)cc(C)nc12	13µM*	3%	-1%
O=C(Cc1cccs1)N1CCC(c2nc3c(nnn3Cc3ccccc3Cl)c(=O)[nH]2)CC1	36%	-2%	-6%
NC(=O)CCCCC1CCSS1 (configuration not stated)	0%[10 µM]	x	8%
O=C(c1ccco1)N1CCC2(CCCN(Cc3ccccc3)C2)CC1	0%	-1%	-17%
Cc1ccccc1NC(=O)c1ccc(CN(c2ccccc2)S(=O)(=O)c2ccccc2)cc1	-35%	4%	2%
O=C(COc1ccc(Cl)cc1)NNC(=S)NCc1ccccc1	1.1µM*	x	5.6µM*
O=C(O)c1ccccc1N[C@H](c1ccccc1)c1ccc2cccnc2c1O	x	-2%[7.66 µM]	x
COc1ccc(OC)c(NC(=S)N2CCN(c3ccccn3)CC2)c1	-18%	-4%	5%
Cc1nn(Cc2ccccc2Cl)c(C)c1C(=O)NC1=NCCS1	10µM*	-2%	-1%
CCN(CC)c1ccc(C=C2C(=O)OC(c3ccccc3)OC2=O)cc1 (configuration not stated)	-15%	-1%	8%
CC(C)(C)c1ccc(NC(=O)c2cc[n+]([O-])cc2)cc1	22%	x	-4%
COC(=O)c1c(C)oc2ccc(N(C(=O)c3ccncc3)S(=O)(=O)c3ccc4ccccc4c3)cc12	u	2%	3.5µM*
COc1ncc2nc(-c3cn(C)c4ccccc34)c(=O)n(Cc3ccc(F)cc3)c2n1	3%	-2%	-10%
SMILES	RORgamma inh	KinaseGlo FLuc	Gal4-VP16 FLuc
CCCC(=O)Nc1ccc(NC(=S)NC(=O)c2cccs2)cc1	u	1%	u
COc1ccc(-c2oc3ccccc3c(=O)c2O)cc1	u	-1%	-1%
CCN(CCCCO)c1nc(C)nc2c1c(C)c(C)n2-c1c(C)cc(C)cc1C	11µM*	x	u
O=C1c2ccccc2S(=O)(=O)N1Cc1nc2ccccc2s1	3.2µM*	-1%	4µM*
CCN(C(=O)CN1CCN(c2ccc(O)cc2)CC1)c1c(N)n(Cc2ccccc2)c(=O)[nH]c1=O	-27%	1%	-3%
CCOC(=O)C(CCCOc1ccc(C)cc1)C(=O)OCC	33%	-1%	-20%
Cc1ccsc1/C=N/NC(=O)CC(=O)NCC(C)C	7%	0%	14%
CCOC(=O)N/N=C1/C[C@@H](O)[C@@H](O)[C@@H]2[C@@H]3C(=O)N(C(C)(C)C)C(=O)[C@H]3CC[C@H]12	-11%[10 µM]	x	-1%[10 µM]
CCn1c2ccccc2c2cc(/C=N/n3c(-c4cc(C)[nH]n4)n[nH]c3=S)ccc21	-34%	x	u
CCNC(=S)Nc1ccc(C)c(Cl)c1	7.1µM*	-2%	u
Cc1ccc(CSc2nnc(-c3ccncc3)n2C)cc1	-4%	-2%	-2%
Cc1ccc2c(C)c(C(=O)Nc3ccc(S(=O)(=O)Nc4onc(C)c4C)cc3)oc2c1	44%	x	-10%
CCOc1cc(NC(=O)c2cccs2)c(OCC)cc1NC(=O)CCC(=O)NCC1CCCO1 (configuration not stated)	1%	1%	-1%
CNS(=O)(=O)c1cc(OC)c(OC)cc1CC(=O)OC	1%	0%	-3%
O=CN1N=C(c2ccccc2)CC1c1ccc(Cl)cc1 (configuration not stated)	-5%	x	-2%
O=C1C(Nc2ccc(O)cc2)=C/C(=N/S(=O)(=O)c2cccs2)c2ccccc21	11µM*	-28%	13µM*
CC(C)C[C@H](NC(=O)c1[nH]cnc1C(=O)N[C@@H](C)c1ccccc1)C(=O)OC(C)(C)C	0.63µM*	x	0.63µM*
CCCSc1nnc(NC(=O)Nc2ccccc2OC)s1	-3%	x	-9%
O=C(NCc1cccnc1)C(=O)Nc1nc(C23CC4CC(CC(C4)C2)C3)cs1	u	x	-3%
CC(C)Oc1ccccc1OCCCOc1cccc2cccnc12	14µM*	-1%	-27%
N#CCC(=O)NNC(=S)Nc1ccccc1C(F)(F)F	11µM*	4%	u
CC(=O)c1c(N2CCN(Cc3ccccc3)CC2)[nH]c(-c2ccccc2)nc1=S	14µM*	-1%	u
O=C(Nn1cnnc1)c1ccc(Cl)cc1[N+](=O)[O-]	-8%	x	0%
CC(=O)c1cccc(NC(=S)NC(=O)c2ccccc2Cl)c1	13µM*	-2%	-86%
O=C(O)C(Oc1ccc2ccc(=O)oc2c1)c1ccccc1 (configuration not stated)	8%	2%	1%
CCOC(=O)CC(=O)NC1(Cc2ccc(O)cc2)CCCCC1	23%	0%	-2%
CC1=C(/C=C/C(C)=C/C=C/C(C)=C/C(=O)O)C(C)(C)CCC1	5µM*!	-3%	-4%
O=C(N/N=C/c1cccc2ccccc12)c1ccncc1	-22%	x	-4%
CC12CCC=CC1C(c1cccc(Br)c1)N(Cc1ccccc1)C2=O (configuration not stated)	u	x	13µM*
O=C(N/N=C/c1ccc2cccnc2c1)c1ccco1	u	x	11µM*

Assay outcomes as filed in PubChem.
